Each structure is given as a SMILES string. Activity calls are given as the source filed them. Entries that show only a call come without a potency. The call rests on the fitted dose curve; in most records, active means well fitted activation curve with a large enough effect; inconclusive means small, poorly fitted or top-dose-only effect; inactive means no such curve, though single readings can be large or run the other way.
Potency means the concentration at half of the fitted maximal effect.

The nature of the assay: Counterscreen for Identifying a Potential Treatment of Ataxia-Telangiectasia: Hit Validation. The settings on record: cell-free AlphaLISA/AlphaScreen artifact counterscreen, PBS only, no cells; series mostly up to 76.9 µM. An outline of the steps:
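Without cells, compounds at up to 76.7 uM final were combined with premixed anti-pKAP1/anti-KAP1 AlphaLISA bead reagents, protease inhibitors and lysis buffer; signal read after 6 hr at 25C to flag assay-platform artifacts.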
Regarding `C/C(CCC1CC(C)OC1=O)=N\NC(N)=S` (stereo not given), the Potency entry is “inactive”.

`CNC(=O)c1ccc(-c2cc3onc(-c4ccccc4)c3c(=O)n2C)cc1`: the Potency result is “inactive”.

Consider `Cc1nnc(SCC(=O)NC(=O)Nc2ccc3c(c2)OCCO3)n1N`, for which the Potency result is “inactive”.

In the case of `O=C(CSc1nnc(CNC(=O)c2ccccc2)o1)NCCc1ccccc1`, the Potency result is “inactive”.

`COc1cc(/C=C2\CCOC2=O)cc(OC)c1OC`: the Potency result is “inactive”.

Consider `CSc1nc(SCC(=O)O)c2c3c(sc2n1)COC(C)(C)C3`, for which the Potency result is “inactive”.

Consider `C[C@H](NC(=O)OC(C)(C)C)C(=O)NCC1CCC(C(=O)N[C@@H](Cc2ccccc2)C(=O)O)CC1` (stereo not given in full), for which the Potency entry is “inactive”.

Take `Cc1nc2sc(C(N)=O)c(N)c2c2c1CCCC2`: the Potency entry was “inactive”.

Consider `Cc1ccc(C(C)C)c(OCCN2CCc3ccccc3C2)c1`, for which the Potency entry was “inactive”.

`CCC(=O)NC1=C(Cl)C(=O)C(NC(=O)CC)=C(Cl)C1=O`: the Potency result is “inactive”.

For `COc1ccc(Nc2cc3n(c(=O)n2)CCc2cc(OC)c(OC)cc2-3)cc1`, the Potency result was “inactive”.

For the compound `CC1=C/C(=C\C=C(C#N)C#N)N(C)c2ccccc21`, the Potency result was “inactive”.

Regarding `CN(C)Cc1ccc(F)cc1Sc1cc(Cl)ccc1Cl`, the Potency result was “inactive”.

Turning to `S=c1[nH]nc(Cn2c(-c3ccccn3)nc3ccccc32)n1-c1ccc2c(c1)OCCO2`, the Potency result is “inactive”.

`CCC(=O)c1ccc2c(c1)OCCO2`: the Potency entry was “inactive”.

On to `Nc1nc2ccccc2cc1-c1cccs1`, for which the Potency entry is “inactive”.

Consider `CC(=O)/C(N=Nc1nc2c([nH]1)c(=O)n(C)c(=O)n2C)=C(\C)O`, for which the Potency result is “inactive”.

Turning to `CCc1oc(C(=O)OC)cc1CSC(=N)N`, the Potency result was “inactive”.

Consider `Cc1cccc(C)c1NC(=O)COC(=O)c1cc(=O)c2ccccc2o1`, for which the Potency result was “inactive”.

On to `Cc1nn(C)c(Cl)c1CN1CCN(C2CCCC2)C(CCO)C1` (stereo not given), for which the Potency entry was “inactive”.

Consider `CCNC(=S)N(Cc1cc2cccc(C)c2[nH]c1=O)C1CCCC1`, for which the Potency entry was “inactive”.

With `CCOC(=O)Cn1c(-c2ccccc2)cc(SC)c(C#N)c1=O`, the Potency result was “inactive”.

Turning to `COc1ccc(NCc2cc(=O)oc3cc(NC(C)=O)ccc23)cc1`, the Potency result is “inactive”.

`CCC(Oc1ccccc1)C(=O)N(C)CC(=O)N(CC(C)C)c1c(N)n(CC(C)C)c(=O)[nH]c1=O` (stereo not given): the Potency entry is “inactive”.

In the case of `OC(CN1CCCCC1)Cn1c2ccc(Cl)cc2c2cc(Cl)ccc21` (stereo not given), the Potency entry was “inactive”.

Take `COc1ccc(CNC(=O)COc2cccnc2[N+](=O)[O-])cc1OC`: the Potency result was “inactive”.

In the case of `CNC(=O)/C=C/c1cc(C(=O)c2ccc(Cl)cc2Cl)cn1C`, the Potency result is “inactive”.

`O=C(OCCc1cc2ccccc2c(=O)o1)c1cccc(Br)c1`: the Potency entry was “inactive”.

With `O=C(Nc1ccc(N2CCCC2)cc1)c1ccc(Cl)cc1Cl`, the Potency entry is “inactive”.

`CN1C[C@@H]2C(c3ccccc3)C3(c4ccccc4)CC2(C3)[C@H]1c1ccccc1` (stereo not given in full): the Potency result is “inactive”.

Consider `COc1ccc2nc(NCCCNC(=O)c3cc(OC)c(OC)c(OC)c3)c(C#N)cc2c1`, for which the Potency was 29.2 µM (active).

Take `CCOC(=O)C1=C(O)C(=O)N(Cc2ccccc2)C1`: the Potency entry is “inactive”.

`CN(CCc1ccccn1)C(=O)c1cc(COc2ccc(F)cc2F)on1`: the Potency entry was “inactive”.

For the compound `CCOC(=O)CN(C(=O)CSc1nnc(COc2ccc(OC)cc2)n1CC)c1ccccc1`, the Potency result was “inactive”.

On to `Fc1cccc(Cl)c1/C=C/c1cnc2ccccc2n1`, for which the Potency result was “inactive”.

Regarding `CNC(=O)c1ccc(-c2sc3nc(N4CCOCC4)c4c(c3c2N)CC(C)(C)OC4)o1`, the Potency was 46.3 µM (active).

For the compound `CC1=NN(C(C#N)c2ccc([N+](=O)[O-])cc2)C(C)(C)C1` (stereo not given), the Potency entry was “inactive”.

As for `CCC12CN(C(=O)c3ccc([N+](=O)[O-])cc3)CC(CC)(CN(C(=O)c3ccc([N+](=O)[O-])cc3)C1)C2=O`, the Potency result was “inactive”.

As for `COc1cccc(/C=N/NC(=O)c2cc3cc([N+](=O)[O-])ccc3s2)c1O`, the Potency result is “inactive”.

As to `CC(O)[C@H]1CNC(=O)C(=O)N1CC1(c2ccccc2)CC1` (stereo not given in full), the Potency result is “inactive”.
